Drawing on the supplement of paper PMC10849652, this text covers log2 fold change for 39 targets.

About 8,800 targets were measured; listed, in parts, are those with a hit and a random draw of the rest. About 0.5% of all pairs of compound and target were hits.

UniProt Q93096, sequence (Q93096 whole entry, looked up): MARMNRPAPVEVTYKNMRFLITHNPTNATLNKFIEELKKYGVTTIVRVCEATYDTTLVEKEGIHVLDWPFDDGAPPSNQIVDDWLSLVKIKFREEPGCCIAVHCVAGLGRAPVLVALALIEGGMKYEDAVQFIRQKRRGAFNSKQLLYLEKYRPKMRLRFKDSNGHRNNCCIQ
UniProt Q01813, sequence (Q01813 whole entry, looked up): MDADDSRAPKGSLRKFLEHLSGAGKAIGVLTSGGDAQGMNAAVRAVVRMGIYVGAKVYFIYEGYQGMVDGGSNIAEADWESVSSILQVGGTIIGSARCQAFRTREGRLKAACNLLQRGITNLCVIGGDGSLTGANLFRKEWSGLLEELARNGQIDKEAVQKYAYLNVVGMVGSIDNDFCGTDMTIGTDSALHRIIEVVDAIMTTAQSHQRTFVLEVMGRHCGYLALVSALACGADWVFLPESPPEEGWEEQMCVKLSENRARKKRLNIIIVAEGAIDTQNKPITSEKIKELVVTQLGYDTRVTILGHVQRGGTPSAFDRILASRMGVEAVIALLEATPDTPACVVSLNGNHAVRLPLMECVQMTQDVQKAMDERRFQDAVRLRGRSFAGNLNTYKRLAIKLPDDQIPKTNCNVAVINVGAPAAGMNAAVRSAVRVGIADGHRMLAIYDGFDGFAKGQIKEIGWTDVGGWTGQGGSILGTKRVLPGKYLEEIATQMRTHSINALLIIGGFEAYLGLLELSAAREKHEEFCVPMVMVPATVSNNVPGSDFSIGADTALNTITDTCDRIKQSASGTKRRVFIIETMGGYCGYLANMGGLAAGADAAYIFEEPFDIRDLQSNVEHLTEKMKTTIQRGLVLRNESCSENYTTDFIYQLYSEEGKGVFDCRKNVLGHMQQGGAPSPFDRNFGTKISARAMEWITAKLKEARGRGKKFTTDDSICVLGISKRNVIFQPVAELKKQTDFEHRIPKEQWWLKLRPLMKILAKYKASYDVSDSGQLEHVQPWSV
UniProt P18031, sequence (P18031 whole entry, looked up): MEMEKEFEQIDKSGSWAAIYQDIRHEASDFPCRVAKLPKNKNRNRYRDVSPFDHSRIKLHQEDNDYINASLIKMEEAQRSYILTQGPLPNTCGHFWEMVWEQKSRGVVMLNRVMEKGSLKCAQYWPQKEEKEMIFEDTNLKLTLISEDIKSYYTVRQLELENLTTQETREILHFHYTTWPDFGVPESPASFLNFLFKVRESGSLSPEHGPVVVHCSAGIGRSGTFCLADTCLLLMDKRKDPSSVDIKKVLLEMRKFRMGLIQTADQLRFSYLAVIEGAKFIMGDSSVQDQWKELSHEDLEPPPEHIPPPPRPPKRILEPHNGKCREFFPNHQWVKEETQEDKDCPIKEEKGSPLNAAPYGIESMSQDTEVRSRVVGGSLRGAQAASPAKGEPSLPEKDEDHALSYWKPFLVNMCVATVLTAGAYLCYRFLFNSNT
UniProt Q10713, sequence (Q10713 whole entry, looked up): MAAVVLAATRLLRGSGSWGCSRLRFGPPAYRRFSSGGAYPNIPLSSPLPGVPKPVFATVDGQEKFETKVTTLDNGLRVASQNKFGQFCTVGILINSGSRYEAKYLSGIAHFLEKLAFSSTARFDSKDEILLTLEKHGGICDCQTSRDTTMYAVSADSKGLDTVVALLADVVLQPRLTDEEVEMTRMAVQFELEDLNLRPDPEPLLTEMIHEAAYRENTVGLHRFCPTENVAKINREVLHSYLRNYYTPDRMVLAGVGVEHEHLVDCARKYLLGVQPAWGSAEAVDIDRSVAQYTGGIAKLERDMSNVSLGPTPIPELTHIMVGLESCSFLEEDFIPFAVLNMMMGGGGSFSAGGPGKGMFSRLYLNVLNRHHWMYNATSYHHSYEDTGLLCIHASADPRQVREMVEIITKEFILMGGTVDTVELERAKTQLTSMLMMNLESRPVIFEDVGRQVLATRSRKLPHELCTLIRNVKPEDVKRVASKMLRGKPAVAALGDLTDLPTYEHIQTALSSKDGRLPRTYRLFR
UniProt P14314, sequence (P14314 whole entry, looked up): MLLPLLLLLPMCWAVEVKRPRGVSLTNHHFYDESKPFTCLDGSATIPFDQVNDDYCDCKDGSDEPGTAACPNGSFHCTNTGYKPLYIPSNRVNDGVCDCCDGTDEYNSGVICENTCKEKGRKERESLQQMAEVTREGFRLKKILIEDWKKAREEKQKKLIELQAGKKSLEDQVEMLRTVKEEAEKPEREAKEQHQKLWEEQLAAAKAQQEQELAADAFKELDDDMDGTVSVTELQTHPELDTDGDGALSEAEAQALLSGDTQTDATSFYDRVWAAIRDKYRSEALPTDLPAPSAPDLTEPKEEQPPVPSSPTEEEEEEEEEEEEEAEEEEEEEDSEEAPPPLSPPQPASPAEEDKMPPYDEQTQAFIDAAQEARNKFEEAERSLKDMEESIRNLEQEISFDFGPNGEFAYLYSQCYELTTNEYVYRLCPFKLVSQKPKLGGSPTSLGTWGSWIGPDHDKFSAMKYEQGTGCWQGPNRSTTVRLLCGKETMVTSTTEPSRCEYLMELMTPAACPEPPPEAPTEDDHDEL
UniProt Q99541, sequence (Q99541 whole entry, looked up): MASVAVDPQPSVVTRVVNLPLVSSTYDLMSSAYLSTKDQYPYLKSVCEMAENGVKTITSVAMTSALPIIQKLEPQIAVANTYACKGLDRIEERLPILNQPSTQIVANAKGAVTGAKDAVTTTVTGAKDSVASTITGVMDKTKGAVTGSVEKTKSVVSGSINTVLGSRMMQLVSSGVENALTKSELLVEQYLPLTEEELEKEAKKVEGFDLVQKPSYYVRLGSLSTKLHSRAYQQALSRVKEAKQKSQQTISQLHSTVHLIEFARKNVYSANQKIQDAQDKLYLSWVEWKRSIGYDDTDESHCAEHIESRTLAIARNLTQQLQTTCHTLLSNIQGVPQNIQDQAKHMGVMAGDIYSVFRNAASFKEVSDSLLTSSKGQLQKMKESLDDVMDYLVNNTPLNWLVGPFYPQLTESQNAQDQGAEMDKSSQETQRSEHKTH
UniProt P09884, sequence (P09884 whole entry, looked up): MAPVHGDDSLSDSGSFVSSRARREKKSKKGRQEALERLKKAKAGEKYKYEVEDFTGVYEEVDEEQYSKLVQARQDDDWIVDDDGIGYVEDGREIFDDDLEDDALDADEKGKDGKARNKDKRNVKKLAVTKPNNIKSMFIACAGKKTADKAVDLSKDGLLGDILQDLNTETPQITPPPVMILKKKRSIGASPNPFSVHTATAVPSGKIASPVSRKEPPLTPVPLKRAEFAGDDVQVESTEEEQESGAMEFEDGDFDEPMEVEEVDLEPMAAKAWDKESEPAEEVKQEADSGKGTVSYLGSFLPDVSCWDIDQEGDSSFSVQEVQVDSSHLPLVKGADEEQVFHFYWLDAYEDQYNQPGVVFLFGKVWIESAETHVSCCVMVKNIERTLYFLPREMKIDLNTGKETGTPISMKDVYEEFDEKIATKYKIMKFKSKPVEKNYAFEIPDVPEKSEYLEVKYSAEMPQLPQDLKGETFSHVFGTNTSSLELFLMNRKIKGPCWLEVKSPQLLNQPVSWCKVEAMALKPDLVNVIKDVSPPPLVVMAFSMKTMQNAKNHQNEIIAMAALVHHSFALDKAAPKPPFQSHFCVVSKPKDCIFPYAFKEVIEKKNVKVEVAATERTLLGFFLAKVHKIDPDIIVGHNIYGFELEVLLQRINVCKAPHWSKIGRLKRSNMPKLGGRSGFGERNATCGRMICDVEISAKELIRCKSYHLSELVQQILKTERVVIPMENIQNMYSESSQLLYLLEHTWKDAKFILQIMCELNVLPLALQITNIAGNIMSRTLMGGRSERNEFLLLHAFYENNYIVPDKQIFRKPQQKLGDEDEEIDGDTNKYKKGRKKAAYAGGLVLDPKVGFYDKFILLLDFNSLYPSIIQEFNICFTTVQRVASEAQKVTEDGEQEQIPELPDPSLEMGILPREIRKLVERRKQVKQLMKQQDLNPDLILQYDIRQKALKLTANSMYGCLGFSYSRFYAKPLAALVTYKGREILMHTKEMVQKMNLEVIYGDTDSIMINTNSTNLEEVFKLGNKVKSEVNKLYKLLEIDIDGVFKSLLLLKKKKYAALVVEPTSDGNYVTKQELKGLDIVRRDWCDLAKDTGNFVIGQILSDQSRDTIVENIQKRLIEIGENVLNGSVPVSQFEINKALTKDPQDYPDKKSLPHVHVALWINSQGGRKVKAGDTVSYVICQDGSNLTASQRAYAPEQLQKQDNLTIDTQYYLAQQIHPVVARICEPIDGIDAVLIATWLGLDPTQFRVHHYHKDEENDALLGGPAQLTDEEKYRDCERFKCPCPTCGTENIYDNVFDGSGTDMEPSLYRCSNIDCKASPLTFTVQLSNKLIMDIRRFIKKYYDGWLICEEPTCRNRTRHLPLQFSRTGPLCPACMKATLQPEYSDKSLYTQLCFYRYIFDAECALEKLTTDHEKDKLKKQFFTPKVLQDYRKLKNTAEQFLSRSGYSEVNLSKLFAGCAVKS
UniProt P41219, sequence (P41219 whole entry, looked up): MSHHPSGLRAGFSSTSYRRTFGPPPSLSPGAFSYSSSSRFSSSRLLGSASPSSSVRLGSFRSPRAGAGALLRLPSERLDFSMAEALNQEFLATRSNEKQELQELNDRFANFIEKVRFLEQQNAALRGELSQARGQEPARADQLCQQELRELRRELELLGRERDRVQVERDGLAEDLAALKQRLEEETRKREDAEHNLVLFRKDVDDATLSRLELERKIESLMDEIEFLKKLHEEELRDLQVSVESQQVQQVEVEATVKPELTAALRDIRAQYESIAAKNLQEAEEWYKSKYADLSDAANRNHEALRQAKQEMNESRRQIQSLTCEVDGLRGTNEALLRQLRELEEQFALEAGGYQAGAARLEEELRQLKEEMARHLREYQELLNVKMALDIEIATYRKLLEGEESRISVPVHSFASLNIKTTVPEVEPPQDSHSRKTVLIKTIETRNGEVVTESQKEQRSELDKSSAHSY
UniProt Q96I23, sequence (Q96I23 whole entry, looked up): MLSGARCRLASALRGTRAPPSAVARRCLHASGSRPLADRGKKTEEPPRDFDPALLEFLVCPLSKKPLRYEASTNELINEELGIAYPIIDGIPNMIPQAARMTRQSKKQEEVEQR

Compound in this experiment: CN1CCN(c2nc(C3=C(c4c[nH]c5ccccc45)C(=O)NC3=O)c3ccccc3n2)CC1 [sotrastaurin]
In words: log2 fold change, soluble protein after heating vs DMSO (PISA); higher = thermal stabilisation; K562 lysate, 10 uM; active = over 0.2 and 3.5 SD of the protein, either way, in both replicates (recomputed). Put shortly:
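Values give the log-two fold change in thermal stability against solvent controls, from duplicates. Crude K562 extract at 1 mg/mL protein, made by dounce homogenisation in PBS pH 7.4 with 1 mM MgCl2, was treated with 10 μM compound for 30 min. After 3 min heating across 48°C-58°C, aliquots were pooled, adjusted to 0.5% NP-40 at 4°C and centrifuged at 21,000xg for 90 min. The supernatant was measured by TMTpro 16plex LC-MS/MS with channel sums equalised.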
Consider PDCD10 (UniProt Q9BUL8), for which the log2 fold change is 0.04 (inactive).
As for PGPEP1 (UniProt Q9NXJ5), the figure is -0.056 (inactive).
Then PRIM1 (UniProt P49642), with 0.007 (inactive); and PPP1R8 (UniProt Q12972), with 0.015 (inactive); and PELO (UniProt Q9BRX2), with -0.018 (inactive).
Then PDCD6IP isoform 2 (UniProt Q8WUM4), with 0.003 (inactive); and PTGES2 (UniProt Q9H7Z7), with 0.058 (inactive).
For the target PYURF (UniProt Q96I23), the log2 fold change was -0.034 (inactive).
Then PMPCA (UniProt Q10713), with 0.006 (inactive).
Take POLA1 (UniProt P09884): the log2 fold change was 0.004 (inactive).
Then PHKG2 (UniProt P15735), with -0.054 (inactive).
Then PRKACB isoform 2 (UniProt P22694), with 0.175 (inactive).
For the target POLB (UniProt P06746), the log2 fold change was 0.048 (inactive).
With PTPN1 (UniProt P18031), the log2 fold change is 0.069 (inactive).
As for PRPH isoform 2 (UniProt P41219), the figure is 0.036 (inactive); as for PKN1 isoform 2 (UniProt Q16512), -0.143 (inactive); as for PPP4R2 (UniProt Q9NY27), 0.006 (inactive).
Then PEF1 (UniProt Q9UBV8), with -0.016 (inactive); and PXMP4 (UniProt Q9Y6I8), with 0.025 (inactive).
Turning to POLR3E (UniProt Q9NVU0), the log2 fold change is 0.048 (inactive).
As for PRKRA (UniProt O75569), the figure is 0.009 (inactive); as for PTK2 (UniProt Q05397), 0.039 (inactive); as for PLIN2 (UniProt Q99541), 0.007 (inactive).
As for PHACTR4 isoform 2 (UniProt Q8IZ21), the figure is 0.013 (inactive).
Take PTGR2 (UniProt Q8N8N7): the log2 fold change is 0.1 (inactive).
As for PRMT5 (UniProt O14744), the figure is 0.015 (inactive).
Then PCYT1B (UniProt Q9Y5K3), with -0.002 (inactive); and POC5 (UniProt Q8NA72), with -0.046 (inactive).
As for PFKP (UniProt Q01813), the figure is -0.025 (inactive); as for PDF (UniProt Q9HBH1), -0.02 (inactive).
Consider PYCR2 (UniProt Q96C36), for which the log2 fold change was -0.014 (inactive).
Then PDE2A (UniProt O00408), with 0.039 (inactive); and PRKACA (UniProt P17612), with 0.216 (inactive); and PTPN2 (UniProt P17706), with 0.011 (inactive).
PPFIA2 (UniProt O75334): the log2 fold change is -0.05 (inactive).
PTP4A1 (UniProt Q93096): the log2 fold change is 0 (inactive).
As for PDXDC1 (UniProt Q6P996), the figure is 0.015 (inactive).
Then PRKCSH isoform 2 (UniProt P14314), with 0.199 (inactive); and POLD3 (UniProt Q15054), with -0.01 (inactive).
